Only some compounds are listed: those with a hit (about 5.9% of all), similar ones and a draw of the others.
ALR H2O2 inh: inhibitors of human sulfhydryl oxidase ALR; 3.8% of 290,000 active; inhibition, % (test concentration not listed); P55789; purified ALR, DTT oxidation, H2O2 HRP-luminol luminescence;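 active means mean replicate inhibition above about 79%, with every replicate also reaching it, limit read from the data; inconclusive means only one of the two criteria met; inactive means mean below limit and not every replicate reaching it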
PRMT1 FP inh: inhibitors of human PRMT1. Q99873. recombinant PRMT1, activity-based probe fluorescence polarization. inhibition, % at 2.79 µM. 1.3% of 370,000 active;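 active means inhibition above about 21% made by adding two undisclosed values, limit read from the data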
rCAG RNA binder: binds r(CAG) RNA repeats | r(CAG) RNA repeat, TO-PRO-1 dye displacement fluorescence | inhibition, % at 3 µM | 1.3% of 370,000 active;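 active means inhibition above the plate cutoff, the mean of all test compounds on that plate plus 3 SD, cut at about 35% in these data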;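 further: higher means more dye released from RNA so lower well fluorescence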
ABHD5-PLIN5 inh: inhibitors of human ABHD5-perilipin-5 interaction. Q00G26+Q8WTS1. Split G. princeps luciferase complementation, luminescence, 4 h. inhibition, % at 4 µM. 0.78% of 360,000 active;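 active means inhibition above the mean inhibition across every tested compound plus 3 SD, cut at about 22% in these data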
Target sequence (Q00G26 whole entry, looked up): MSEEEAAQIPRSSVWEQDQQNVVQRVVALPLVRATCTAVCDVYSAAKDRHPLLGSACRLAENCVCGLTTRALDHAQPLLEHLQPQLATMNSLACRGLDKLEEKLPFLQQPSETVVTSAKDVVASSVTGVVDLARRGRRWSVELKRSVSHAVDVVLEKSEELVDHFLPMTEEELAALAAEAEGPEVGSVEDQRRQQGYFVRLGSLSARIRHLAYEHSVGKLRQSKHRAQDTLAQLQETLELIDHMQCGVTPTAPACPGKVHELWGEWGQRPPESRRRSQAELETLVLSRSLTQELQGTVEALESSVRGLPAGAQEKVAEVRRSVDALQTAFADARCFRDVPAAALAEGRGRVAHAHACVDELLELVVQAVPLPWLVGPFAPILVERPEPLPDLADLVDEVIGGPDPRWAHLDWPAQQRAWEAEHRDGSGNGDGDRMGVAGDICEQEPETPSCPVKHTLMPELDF
Target sequence (Q8WTS1 whole entry, looked up): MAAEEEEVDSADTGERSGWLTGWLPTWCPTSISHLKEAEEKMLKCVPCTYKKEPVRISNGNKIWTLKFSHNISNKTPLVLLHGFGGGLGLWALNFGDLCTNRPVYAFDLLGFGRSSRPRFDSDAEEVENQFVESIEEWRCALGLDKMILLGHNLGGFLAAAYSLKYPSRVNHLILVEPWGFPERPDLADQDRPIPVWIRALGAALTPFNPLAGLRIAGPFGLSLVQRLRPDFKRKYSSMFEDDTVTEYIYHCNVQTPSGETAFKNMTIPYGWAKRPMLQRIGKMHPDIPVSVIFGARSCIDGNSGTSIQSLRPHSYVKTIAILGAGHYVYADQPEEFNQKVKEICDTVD
LANA-H2B inh: blocks KSHV LANA binding to histone H2A/H2B; cell-free LANA-H2A/H2B peptide, fluorescence polarization; 0.6% of 320,000 active; inhibition, % (concentration not given with the values); Q9QR71; in the data active means inhibition mostly above about 10%, no sharp cut-off; inactive means mostly below about 6.7%
Rtt109 Vps75: inhibitors of Candida albicans Rtt109/Vps75 histone acetyltransferase | purified Rtt109/Vps75, ThioGlo CoA-SH fluorescence, 4 h | inhibition, % at 34.9 µM | 0.16% of 330,000 active;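 active means inhibition of at least 50% in every replicate; inconclusive means best replicate reaches 50% inhibition but some replicates fall short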
ABHD5 PLIN5 conf: ABHD5-PLIN5 interaction inhibition, confirmed | 67% of 2,200 active | biochemical ABHD5-PLIN5 interaction, luminescence | AID 651612 | shares compounds with ABHD5-PLIN5 inh | inhibition, % at 4 µM; in the data active means inhibition above about 23%
HNF4 split-luc: HNF4 split-luciferase signal hit, counter-screen. shares compounds with ABHD5-PLIN5 inh. HNF4 dimerization, luminescence, biochemical. inhibition, % at 4 µM. 77% of 2,200 active. AID 651674;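 active means mean inhibition across replicate wells exceeding the computed hit threshold, cut at about 13% in these data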;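 further: light from luciferase halves that rejoin when HNF4 fusion proteins dimerize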
Hits are given with their value.

Results for Cc1cc(C(=O)CSc2ccc(F)cc2)cc(C)c1OC(=S)N(C)C ?
ALR H2O2 inh: inactive; PRMT1 FP inh: inactive; rCAG RNA binder: inactive; ABHD5-PLIN5 inh: inactive; LANA-H2B inh: inactive; Rtt109 Vps75: inactive

How did COc1ccccc1CNC(=O)CCNC(=O)C1CCN(S(=O)(=O)c2ccccc2)CC1 do in these assays?
ALR H2O2 inh: inactive; PRMT1 FP inh: inactive; rCAG RNA binder: inactive; ABHD5-PLIN5 inh: inactive; LANA-H2B inh: inactive; Rtt109 Vps75: inactive

How did C[C@@H]1CN([C@@H](C)CO)S(=O)(=O)c2ccc(-c3ccccc3)cc2O[C@@H]1CN(C)Cc1ccccc1C(=O)O do in these assays?
PRMT1 FP inh: inactive; rCAG RNA binder: inactive; ABHD5-PLIN5 inh: inactive

How did O=C(c1cccs1)N(c1ccc(Cl)cc1)C1C=CS(=O)(=O)C1 (stereo not drawn) do in these assays?
ALR H2O2 inh: inactive; PRMT1 FP inh: inactive; rCAG RNA binder: inactive; ABHD5-PLIN5 inh: inactive; LANA-H2B inh: inactive; Rtt109 Vps75: inactive

Results for COc1ccc(NC(=O)/C(Cl)=C(/Cl)S(=O)Cc2ccccc2)cn1 (stereo not drawn) ?
ALR H2O2 inh: inactive; PRMT1 FP inh: inactive; rCAG RNA binder: inactive; ABHD5-PLIN5 inh: 95; LANA-H2B inh: inactive; Rtt109 Vps75: inactive; ABHD5 PLIN5 conf: 97; HNF4 split-luc: 103

How did Cn1c(N=Nc2ccc(N3CCOCC3)cc2)[n+](C)c2ccccc21 do in these assays?
PRMT1 FP inh: inactive; rCAG RNA binder: inactive; ABHD5-PLIN5 inh: 24.4; Rtt109 Vps75: inactive; ABHD5 PLIN5 conf: inactive; HNF4 split-luc: 39.1

Results for COc1cccc(C(Nc2ccccn2)c2oc(CO)cc(=O)c2O)c1 (stereo not drawn) ?
PRMT1 FP inh: inactive; rCAG RNA binder: inactive; ABHD5-PLIN5 inh: inactive; LANA-H2B inh: inactive; Rtt109 Vps75: inactive

What do the screens show for `COc1ccc2oc(=O)c(C(=O)NCc3ccco3)cc2c1`?
PRMT1 FP inh: inactive; rCAG RNA binder: inactive; ABHD5-PLIN5 inh: 34; LANA-H2B inh: inactive; Rtt109 Vps75: inactive; ABHD5 PLIN5 conf: inactive; HNF4 split-luc: inactive

Results for O=C(O)CCc1ccc(-c2ccccc2)o1 ?
ALR H2O2 inh: inactive; PRMT1 FP inh: inactive; rCAG RNA binder: inactive; ABHD5-PLIN5 inh: 38; LANA-H2B inh: inactive; Rtt109 Vps75: 78; ABHD5 PLIN5 conf: 24; HNF4 split-luc: 48

Results for CC(=O)Oc1ccc(N(C(C)=O)S(=O)(=O)c2ccc(C)cc2C)c2ccccc12 ?
ALR H2O2 inh: inactive; PRMT1 FP inh: inactive; rCAG RNA binder: inactive; ABHD5-PLIN5 inh: inactive; LANA-H2B inh: inactive; Rtt109 Vps75: inactive

Results for O=C(C[C@H]1C[C@H](C(=O)N2CCOCC2)[C@@]2(CCC3CCCC3)c3[nH]c4cc(-c5ccco5)ccc4c3CCN2C1=O)NCc1cccc(C(F)(F)F)c1 ?
PRMT1 FP inh: inactive; rCAG RNA binder: inactive; ABHD5-PLIN5 inh: 23; Rtt109 Vps75: inactive; ABHD5 PLIN5 conf: inactive; HNF4 split-luc: inactive

How did O=C(CCS(=O)(=O)c1cccs1)Nc1ccc(C(=O)NCc2ccccc2)cc1 do in these assays?
ALR H2O2 inh: inactive; PRMT1 FP inh: inactive; rCAG RNA binder: inactive; ABHD5-PLIN5 inh: inactive; LANA-H2B inh: inactive; Rtt109 Vps75: inactive

What do the screens show for `COC(=O)c1ccc2nc(-c3ccco3)c(Cc3ccc(OC)cc3C)n2c1`?
PRMT1 FP inh: 22; rCAG RNA binder: inactive; ABHD5-PLIN5 inh: 47; ABHD5 PLIN5 conf: 72; HNF4 split-luc: 83

How did Cc1ccccc1Cn1c(C)c(C(=O)NCC(C)C)sc1=O do in these assays?
PRMT1 FP inh: inactive; rCAG RNA binder: inactive; ABHD5-PLIN5 inh: inactive

How did O=[N+]([O-])c1ccc(N2CCN(S(=O)(=O)c3ccccc3)CC2)cc1NCCN1CCOCC1 do in these assays?
ALR H2O2 inh: inactive; PRMT1 FP inh: inactive; rCAG RNA binder: inactive; ABHD5-PLIN5 inh: 23.3; LANA-H2B inh: inactive; Rtt109 Vps75: inactive; ABHD5 PLIN5 conf: inactive; HNF4 split-luc: inactive

What do the screens show for `COc1ccc(S(=O)(=O)N2CCCc3nc(-c4ccc(Br)cc4)ccc32)cc1`?
PRMT1 FP inh: inactive; rCAG RNA binder: inactive

What do the screens show for `Cc1ccc(Cc2c(-c3ccco3)nc3ccc(C)cn23)cc1`?
PRMT1 FP inh: 21; rCAG RNA binder: inactive; ABHD5-PLIN5 inh: 37; ABHD5 PLIN5 conf: inactive; HNF4 split-luc: 34

How did COc1ccc(C(C)=O)cc1CSC(=S)N1CCSCC1 do in these assays?
PRMT1 FP inh: inactive; rCAG RNA binder: inactive

Results for O=C(/C=C/c1ccccc1)c1ccc2ccccc2c1 ?
PRMT1 FP inh: inactive; rCAG RNA binder: inactive; ABHD5-PLIN5 inh: 52.9; Rtt109 Vps75: inactive; ABHD5 PLIN5 conf: 76.0; HNF4 split-luc: 62.5

How did Cc1ccc(C(=O)C2CCN(CC(=O)NCc3cccs3)CC2)cc1 do in these assays?
PRMT1 FP inh: inactive; rCAG RNA binder: inactive

What do the screens show for `C1=Nc2ccccc2CN1c1ccccc1`?
ALR H2O2 inh: inactive; PRMT1 FP inh: inactive; rCAG RNA binder: inactive; ABHD5-PLIN5 inh: inactive; LANA-H2B inh: inactive; Rtt109 Vps75: inactive

What do the screens show for `Cc1ccc(-c2ccc(SCC(=O)Nc3cc(C)on3)nn2)cc1`?
ALR H2O2 inh: inactive; PRMT1 FP inh: inactive; rCAG RNA binder: inactive; ABHD5-PLIN5 inh: 55; LANA-H2B inh: inactive; Rtt109 Vps75: inactive; ABHD5 PLIN5 conf: inactive; HNF4 split-luc: inactive

How did CCc1c(C)sc(NC(=O)c2cccs2)c1C#N do in these assays?
ALR H2O2 inh: inactive; PRMT1 FP inh: inactive; rCAG RNA binder: inactive; ABHD5-PLIN5 inh: 23.6; LANA-H2B inh: inactive; Rtt109 Vps75: inactive; ABHD5 PLIN5 conf: inactive; HNF4 split-luc: inactive

How did COc1ccccc1C(=O)/C=C/c1ccc(N2CCCCC2)c([N+](=O)[O-])c1 do in these assays?
ALR H2O2 inh: inactive; PRMT1 FP inh: inactive; rCAG RNA binder: inactive; ABHD5-PLIN5 inh: 37; LANA-H2B inh: inactive; Rtt109 Vps75: inactive; ABHD5 PLIN5 conf: 64; HNF4 split-luc: 67

How did CC(C)N1CC(C(=O)Nc2ccc(Cl)cc2Cl)CC1=O (stereo not drawn) do in these assays?
PRMT1 FP inh: inactive; rCAG RNA binder: inactive; ABHD5-PLIN5 inh: inactive

Results for Cc1cc(NC(=O)CSc2ccc(-c3ccc(Br)cc3)nn2)no1 ?
ALR H2O2 inh: inactive; PRMT1 FP inh: inactive; rCAG RNA binder: inactive; ABHD5-PLIN5 inh: inactive; LANA-H2B inh: inactive; Rtt109 Vps75: inactive

Results for Cc1ccccc1OCC(=O)NCC(c1cccs1)N1CCOCC1 (stereo not drawn) ?
ALR H2O2 inh: inactive; PRMT1 FP inh: inactive; rCAG RNA binder: inactive; ABHD5-PLIN5 inh: inactive; LANA-H2B inh: inactive; Rtt109 Vps75: inactive
